Source: the supplement of paper PMC3545927
The other results are listed elsewhere or left out. The hit rate among all sequences tested is not known here.

B1: HC1883 (peptide)
chain: CATTPCSASWAGNASASA
B2: HC2036 (peptide)
chain: CAVVGCSMSYAGNASASA
B3: HC1837 (peptide)
chain: CASTPCSGSWAGNASASA
B4: FS-2746 (peptide)
chain: CARPRRVIARAGNASASA
B5: FS-2504 (peptide)
chain: CARPRRSLALAGNASASA
B6: FS-2501 (peptide)
chain: CARPRRELSLAGNASASA
B7: FS-2771 (peptide)
chain: CARRARSSVCAGNASASA
B8: FS-1834 (peptide)
chain: CARRARSPHDAGNASASA
B9: FS-2769 (peptide)
chain: CARRARAVHDAGNASASA
B10: FS-1765 (peptide)
chain: CARPWKSVALAGNASASA
B11: FS-1772 (peptide)
chain: CARRARSWAEAGNASASA
B12: HC607 (peptide)
chain: CALAVFGPLWAGNASASA
B13: HC245 (peptide)
chain: CALPGCSFSIAGNASASA
B14: HC2252 (peptide)
chain: CAEVVTSTWEAGNASASA
B15: HC1934 (peptide)
chain: CATTPCSGSKAGNASASA
B16: HC259 (peptide)
chain: CASTGLYHVTAGNASASA
B17: HC1745 (peptide)
chain: CAMEECSQLLAGNASASA
B18: HC431 (peptide)
chain: CANTRPPLGNAGNASASA
B19: HC2269 (peptide)
chain: CAYLEVVTSTAGNASASA
B20: FS-2177 (peptide)
chain: CARRARFLHEAGNASASA
B21: FS-2773 (peptide)
chain: CARRGRFKGLAGNASASA
B22: FS-2358 (peptide)
chain: CARPRRETCHAGNASASA
B23: FS-1832 (peptide)
chain: CARPQRSACHAGNASASA
B24: HC663 (peptide)
chain: CARRGREILLAGNASASA
B25: FS-2772 (peptide)
chain: CARRARVVHMAGNASASA
B26: FS-2774 (peptide)
chain: CARRGRSRSRAGNASASA
B27: FS-2770 (peptide)
chain: CARRARSLALAGNASASA

Molecular target: furin, P09958
Sequence (P09958 whole entry): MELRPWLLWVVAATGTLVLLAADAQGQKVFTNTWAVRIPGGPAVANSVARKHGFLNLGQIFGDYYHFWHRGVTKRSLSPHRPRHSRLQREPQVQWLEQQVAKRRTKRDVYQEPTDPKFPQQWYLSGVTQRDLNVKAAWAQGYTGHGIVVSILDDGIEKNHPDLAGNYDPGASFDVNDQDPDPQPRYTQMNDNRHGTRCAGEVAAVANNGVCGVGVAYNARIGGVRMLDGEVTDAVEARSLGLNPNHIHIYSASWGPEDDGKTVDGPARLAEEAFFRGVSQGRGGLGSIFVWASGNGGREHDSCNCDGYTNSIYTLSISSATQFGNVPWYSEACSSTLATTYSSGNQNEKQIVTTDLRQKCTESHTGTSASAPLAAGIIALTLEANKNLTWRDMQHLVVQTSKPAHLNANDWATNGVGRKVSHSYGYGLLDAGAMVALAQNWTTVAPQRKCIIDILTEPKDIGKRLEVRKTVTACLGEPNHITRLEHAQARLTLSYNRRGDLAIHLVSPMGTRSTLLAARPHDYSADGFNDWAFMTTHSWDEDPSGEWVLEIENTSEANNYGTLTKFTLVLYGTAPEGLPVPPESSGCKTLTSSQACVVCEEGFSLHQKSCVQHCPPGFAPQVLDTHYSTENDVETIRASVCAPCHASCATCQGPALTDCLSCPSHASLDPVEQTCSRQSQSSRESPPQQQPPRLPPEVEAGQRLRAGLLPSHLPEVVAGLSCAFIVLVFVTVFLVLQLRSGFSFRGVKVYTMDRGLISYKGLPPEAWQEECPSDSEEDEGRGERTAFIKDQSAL
Assay: furin cleavage Z-score vs untreated control; higher = more cleavage, active = 3.5 or more, inactive = 1 or less, 8 variable residues between constant flanks
Summary of the method: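 Peptides 8 residues long, fused to a cDNA oligonucleotide, were fixed to magnetic beads by the N-terminus and exposed to purified furin. The 0.01 ml reactions contained 50 mM HEPES pH 7.5 with CaCl2 and NaCl at 1:10 enzyme:substrate and ran 7.5, 15 or 30 min. For the cleavage Z-score, log counts of sequenced released DNA were compared with furin-free reactions, lowess-adjusted and scaled by median absolute deviation.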

Row | Sequence | furin cleavage Z-score (7.5 min) | furin cleavage Z-score (15 min) | furin cleavage Z-score (30 min)
1 | B1 | -0.499 (inactive) | 0.682 (inactive) | -0.342 (inactive)
2 | B2 | 1.64 | -0.0657 (inactive) | 1.23
3 | B3 | -0.691 (inactive) | -0.464 (inactive) | -0.623 (inactive)
4 | B4 | 0.722 (inactive) | 0.121 (inactive) | 1.35
5 | B5 | 7.93 (active) | 10.2 (active) | 8.84 (active)
6 | B6 | 9.83 (active) | 9.15 (active) | 8.79 (active)
7 | B7 | -0.135 (inactive) | 0.0716 (inactive) | 2.53
8 | B8 | 8.36 (active) | 9.74 (active) | 9.02 (active)
9 | B9 | 0.991 (inactive) | 0.269 (inactive) | 0.722 (inactive)
10 | B10 | 1.43 | 0.873 (inactive) | -0.932 (inactive)
11 | B11 | 0.748 (inactive) | 2.17 | 4.73 (active)
12 | B12 | 0.672 (inactive) | 0.344 (inactive) | 1.61
13 | B13 | -0.725 (inactive) | 0.0221 (inactive) | 1.53
14 | B14 | 1.19 | 1.24 | -0.113 (inactive)
15 | B15 | -0.794 (inactive) | 0.477 (inactive) | -0.455 (inactive)
16 | B16 | 1.56 | 0.496 (inactive) | -0.862 (inactive)
17 | B17 | 0.641 (inactive) | 1.59 | 1.09
18 | B18 | -0.78 (inactive) | -0.196 (inactive) | 0.451 (inactive)
19 | B19 | 1.41 | 0.163 (inactive) | 0.356 (inactive)
20 | B20 | 0.34 (inactive) | 2.97 | 5.38 (active)
21 | B21 | -2.35 (inactive) | 0.257 (inactive) | -0.0126 (inactive)
22 | B22 | 7.06 (active) | 6.02 (active) | 6.63 (active)
23 | B23 | -0.244 (inactive) | 1.03 | 2.47
24 | B24 | 2.14 | 3.52 (active) | 5.12 (active)
25 | B25 | -0.133 (inactive) | -2.18 (inactive) | -0.247 (inactive)
26 | B26 | -0.725 (inactive) | -0.261 (inactive) | -0.331 (inactive)
27 | B27 | 4.92 (active) | 6.9 (active) | 6.89 (active)
